The structures appear in SMILES notation. “And” between values parts separate entries of the source, which are not always exact repeats. Identical values can stand only once. Records with an inconclusive call do not appear. A number with no mark means an inactive call. The source made the active and inactive calls. Calls follow the shape of the dose curve; as a rule, active = well fitted inhibition curve with a large enough effect; inconclusive = small, poorly fitted or top-dose-only effect; inactive = flat fitted curve, though single readings scatter.

For one assay, the system named is HEK293. The assay is described as follows: Cytotoxic Profiling of Annotated Libraries Using Quantitative High-Throughput Screening (AID 1296008). As to max response: % is scaled to controls: 0 for no effect and ±100 for the full control effect. Conditions: Five cell lines viability, CellTiter-Glo ATP luminescence, 48-72 h; max response: hits give low values. In short, it runs like this: (§1)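 Cytotoxicity was measured as CellTiter-Glo ATP luminescence, read after 10 min at room temperature. Compound treatment of the cells lasted 48 or 72 hr at 37 degrees Celsius in a qHTS format.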

The test system of assay [1] is HaCat. Described as above. Conditions: Five cell lines viability, CellTiter-Glo ATP luminescence, 48-72 h; max response: hits give low values. In short, it runs like this:
as §1

The next assay has as its system KB-3-1. The assay is described as above. Conditions: Five cell lines viability, CellTiter-Glo ATP luminescence, 48-72 h; max response: hits give low values. In short, it runs like this:
as §1
On the technique in general: ATP-based viability assays read luminescence as a measure of living cells.

In assay [2] the test system is NIH3T3. The assay is described as above. The following applies: Five cell lines viability, CellTiter-Glo ATP luminescence, 48-72 h; max response: hits give low values. In short, it runs like this: as §1
The subject of the next assay is MCC-13. Nature of the assay: qHTS assay to identify novel small-molecules to repurpose for Merkel cell carcinoma treatment (AID 1296009). The following applies: MCC and control cell lines, CellTiter-Glo viability, 72 h; series mostly up to 46 µM. In short, it runs like this:
(§2)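 Cell viability measured by CellTiter-Glo following 72 hr compound treatment at 37 degree celsius, with NPC and MIPE libraries tested in 8- and 11-point concentration series.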
On the technique in general: Quantitative high-throughput screening tests each substance at several concentrations.

The subject of the next assay is MCC-26. The assay is described as above. The following applies: MCC and control cell lines, CellTiter-Glo viability, 72 h; series mostly up to 46 µM. A digest of the protocol: as §2
A further assay has as its system MKL-1. Described as above. The following applies: MCC and control cell lines, CellTiter-Glo viability, 72 h; series mostly up to 46 µM. A digest of the protocol: as §2
A further assay has as its system UISO. The description is as above. The following applies: MCC and control cell lines, CellTiter-Glo viability, 72 h; series mostly up to 46 µM. A digest of the protocol:
as §2

Another assay concerns PC26. The assay is described as follows: qHTS profiling for inhibitors of Plasmodium falciparum proliferation (AID 504749). Conditions: P. falciparum in erythrocytes, SYBR Green DNA, 72 h; series mostly up to 28.7 µM. A digest of the protocol: (§3)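 In a 72 h erythrocytic culture (37 C, humidified, 5% CO2) at 2.5% hematocrit and 0.3% starting parasitemia, compounds were tested; SYBR Green I in detergent lysis buffer stained parasite DNA overnight.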

The next assay relates to PC49. The description is as above. The following applies: P. falciparum in erythrocytes, SYBR Green DNA, 72 h; series mostly up to 28.7 µM. In short, it runs like this:
as §3

The next assay relates to SC27B. The assay is described as above. Conditions: P. falciparum in erythrocytes, SYBR Green DNA, 72 h; series mostly up to 28.7 µM. In short, it runs like this: as §3
The next assay concerns TAB109. Described as above. The following applies: P. falciparum in erythrocytes, SYBR Green DNA, 72 h; series mostly up to 28.7 µM. In short, it runs like this:
as §3

Another assay deals with TAB113. The description is as above. Conditions: P. falciparum in erythrocytes, SYBR Green DNA, 72 h; series mostly up to 28.7 µM. A digest of the protocol: as §3
The next assay concerns TAB165. Described as above. Conditions: P. falciparum in erythrocytes, SYBR Green DNA, 72 h; series mostly up to 28.7 µM. A digest of the protocol:
as §3

For a further assay, the system named is W2. Described as above. Conditions: P. falciparum in erythrocytes, SYBR Green DNA, 72 h; series mostly up to 28.7 µM. A digest of the protocol:
as §3

The subject of assay [3] is HACAT. The assay is described as follows: qHTS assay to identify novel small-molecules to repurpose for Merkel cell carcinoma treatment (AID 1296009). The following applies: MCC and control cell lines, CellTiter-Glo viability, 72 h; series mostly up to 44.8 µM. In short, it runs like this: as §2
A further assay deals with MKL-2. Described as above. The following applies: MCC and control cell lines, CellTiter-Glo viability, 72 h; series mostly up to 46 µM. In short, it runs like this:
as §2

Assay [4] deals with NIH3T3. Described as above. The following applies: MCC and control cell lines, CellTiter-Glo viability, 72 h; at 44.8 µM (top of the series) unless noted. In short, it runs like this: as §2
Also: nearly all actives have a fitted effect of over 60% in size.
Potency is read from the fitted curve at half-maximal effect.

Regarding `COCCn1c2c([n+](Cc3cnccn3)c1C)C(=O)c1ccccc1C2=O`, the Potency with HEK293 was 16.6 nM (active); in the assay with HaCat [1], 74.3 nM (active); in the assay on KB-3-1 it was 14.8 nM (active); in the assay with NIH3T3 [2], 16.6 µM (active); with MCC-13 it was 590 nM (active); in the assay with MCC-26 it was 296 nM (active). The Potency with MKL-1 was 2.3 nM (active); in the assay with UISO it was 18.7 nM (active).
For `Nc1ccc(S(=O)(=O)Nc2ncccn2)cc1`, the Potency entry with PC26, in the assay with PC49, in the assay on SC27B, with TAB109, with TAB113 and in the assay with TAB165 was “inactive” in each case. The Potency entry in the assay on W2, in the assay with HACAT [3], with MCC-13, in the assay on MCC-26, with MKL-1 and in the assay with MKL-2 was “inactive” in each case. Besides, in the assay with UISO, the Potency entry was “inactive”. For the same molecule, the result in the assay with NIH3T3 [4] was inactive.
Turning to `CC(C)(C)NC(=O)[C@H]1CN(Cc2cccnc2)CCN1C[C@@H](O)C[C@@H](Cc1ccccc1)C(=O)N[C@H]1c2ccccc2C[C@H]1O`, the Potency was 8490 nM (active) with PC26, 11200 nM (active) in the assay on TAB113 and 6010 nM (active) in the assay with W2. Further, the Potency entry in the assay on PC49, with MCC-13, with MCC-26, with MKL-1 and in the assay with UISO was “inactive” throughout. Moreover, the max response in the assay with KB-3-1 was -44.5%.
Take `C=CC(=O)Nc1cc2c(Nc3ccc(F)c(Cl)c3)ncnc2cc1OCCCN1CCOCC1`: the values for the Potency in the assay on HaCat [1] and in the assay with NIH3T3 [2] were 9.4 nM (active) and 4.73 µM (active), respectively. Further, the molecule was classed as inactive with KB-3-1. The Potency result in the assay on MCC-13 and in the assay on MCC-26 was “inactive” in each case.
For the molecule `Cn1cncc1[C@@](N)(c1ccc(Cl)cc1)c1ccc2c(c1)c(-c1cccc(Cl)c1)cc(=O)n2C`, the Potency was 148 nM (active) in the assay on HEK293, 14800 nM (active) with KB-3-1, 4690 nM (active) with MKL-1 and 3720 nM (active) in the assay on MKL-2. For the same molecule, in the assay with MCC-26, the Potency result is “inactive”.
For the molecule `CC(C)c1noc(N2CCC(COc3ccc(-c4ccc(S(C)(=O)=O)cc4)nc3)CC2)n1`, the Potency in the assay with HEK293 was 7.43 µM (active) and 8.2 µM (active). In addition, the max response in the assay on HaCat [1] is -15.4% and 4.61%; in the assay with NIH3T3 [2] it was -1.13% and 3.22%. Also, the Potency entry with MCC-13, in the assay with MCC-26, in the assay on MKL-1 and in the assay on MKL-2 was “inactive” in each case.
On to `Cc1cc(Nc2cc(N3CCN(C)CC3)nc(Sc3ccc(NC(=O)C4CC4)cc3)n2)n[nH]1`, for which the Potency in the assay on HEK293 is 7.43 µM (active) and 7.31 µM (active); in the assay on HaCat [1] it was 6620 nM (active); with KB-3-1, 8.33 µM (active) and 8.2 µM (active); in the assay on NIH3T3 [2], 16.6 µM (active) and 20.6 µM (active). For the same molecule, the Potency result in the assay with MKL-2 and in the assay on UISO was “inactive” each time.
Turning to `CN1CCN(c2ccc3nc(-c4c(N)c5c(F)cccc5[nH]c4=O)[nH]c3c2)CC1`, the Potency in the assay with HEK293 was 1660 nM (active); with KB-3-1, 16600 nM (active); in the assay on NIH3T3 [2], 1.32 µM (active); with MKL-1, 8330 nM (active).
As to `CCCCN1CCC(CNC(=O)c2c3n(c4ccccc24)CCCO3)CC1`, the Potency result in the assay with MCC-13 and with MCC-26 was “inactive” throughout.
On to `CCN1CCN(Cc2ccc(-c3cc4c(N[C@H](C)c5ccccc5)ncnc4[nH]3)cc2)CC1`, for which the Potency in the assay on HaCat [1] was 1480 nM (active); in the assay on NIH3T3 [2], 16.6 µM (active); with MCC-13, 4180 nM (active); with MCC-26 it was 743 nM (active); with MKL-2 it was 13.2 nM (active); in the assay with UISO, 118 nM (active). Moreover, the max response in the assay on KB-3-1 is -20%.
Turning to `Cc1cc(Nc2cc(NC(=O)c3c(Cl)cccc3Cl)ccn2)nc(N)n1`, the Potency in the assay on HEK293 is 935 nM (active); in the assay with KB-3-1 it was 418 nM (active); in the assay with NIH3T3 [2], 3.72 µM (active); with MCC-26, 26400 nM (active); in the assay with UISO, 1180 nM (active).
For `Cc1cc(CN2CCN(c3c(Br)cnc4nc(-c5ccc(N6CCN(C)CC6)cc5)[nH]c34)CC2)no1`, the Potency in the assay on HEK293 is 23.5 µM (active) and 9.2 µM (active); in the assay with HaCat [1], 2350 nM (active); with KB-3-1, 18.7 µM (active) and 16.4 µM (active); in the assay with NIH3T3 [2], 13.2 µM (active) and 1.46 µM (active); with MKL-1 it was 3320 nM (active); in the assay on MKL-2, 26400 nM (active). Also, the Potency result in the assay on MCC-26 was “inactive”.
As for `CCCCOc1c(C(=O)c2c(F)cc(C)cc2F)cnc2n[nH]cc12`, the Potency was 14.8 µM (active) and 2.59 µM (active) with HEK293; 16.6 µM (active) in the assay on NIH3T3 [2]. The call in the assay on KB-3-1 was inactive. In addition, the Potency entry in the assay on MCC-13, in the assay with MCC-26, in the assay on MKL-1 and with MKL-2 was “inactive” in each case.

(Values after PubChem BioAssay (NCATS).)
